Laboratory results reported in PubChem BioAssay.
Records with an inconclusive call do not appear. Values without a mark were called inactive.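 The calls were made as follows: active = cell viability at or below a set limit in both duplicate runs, the limit being the all-compound median minus 4 SD (cut at about 23% in these data, passing the limit was not always enough); inconclusive = no clear call, values can overlap the other calls; inactive = the rest.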

Test: growth suppression of beta-catenin knockout HCT116, pilot screen, human colon tumor cells (AID 823);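 also: 0% = wells killed by 20 µM Hyamine and 100% = untreated DMSO cell wells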
Conditions: CellTiter-Glo, 60 h, at 10 µM, stronger effect = lower value

| SMILES | viability [%] |
| --- | --- |
| O=C(NCc1ccco1)c1cc(S(=O)(=O)N2CCOCC2)ccc1Cl | 86.2 |
| CCCCCOC(=O)NCC(O)c1ccccc1 (configuration not stated) | 101 |
| CC(NC(=O)c1ccc(Cl)cc1)C(=O)N1CCCCC1 (configuration not stated) | 98 |
| CCOc1ccc(S(=O)(=O)Nc2ccccc2C(=O)NCC2CCCO2)cc1 (configuration not stated) | 94.1 |
| CCOC(=O)c1sc2nc(NC(=O)c3cccs3)sc2c1C | 92.5 |
| Cc1noc(C)c1S(=O)(=O)NC1CCN(Cc2ccccc2)CC1 | 95.8 |
| CCOC(=O)c1ccccc1NC(=O)C1COc2ccccc2O1 (configuration not stated) | 83.2 |
| CCOC(=O)N1CCC(NC(=O)C2CCN(Cc3nc(-c4ccc(CC)cc4)oc3C)CC2)CC1 | 84.2 |
| Cc1ccc(C2CC(c3cccc(C)c3)n3ncnc3N2)cc1 (configuration not stated) | 85.7 |
| CCN1C(=O)C(O)(CC(=O)c2ccc3c(c2)OCCO3)c2ccccc21 (configuration not stated) | 99.1 |
| CN(C)c1nc(N)nc(-c2cccnc2)n1 | 102 |
| CCOC(=O)c1cccc(NC(=O)CNC(=O)C2CCCCC2)c1 | 96.1 |
| Cn1cc(S(=O)(=O)Nc2ccc(F)cc2F)c(=O)n(C)c1=O | 98.8 |
| O=C1NCCCC1C(=O)NCCNC(=O)C(F)(F)F (configuration not stated) | 101 |
| CCc1ccc(C2CC(c3cccc(Cl)c3)n3nc(N)nc3N2)cc1 (configuration not stated) | 71.5 |
| CN1CCN(C(=O)c2ccccc2NC(=O)Cc2ccccc2)CC1 | 98.4 |
| Cc1nnc(Sc2nc3c(c(=O)[nH]c(=O)n3C)n2Cc2ccccc2Cl)s1 | 96.8 |
